Results as given in PubChem BioAssay AID624288 (National Center for Advancing Translational Sciences (NCATS), 2012).
Out of some 340,000 compounds screened, about 1,400 (0.41%) were called active. Roughly 4% stayed inconclusive and do not appear here. The call rests on the fitted dose curve; cell line not stated here. What follows is part of a selection rich in actives, with near analogues and random picks from the rest.

Test: qHTS for Antagonists of gsp, the Etiologic Mutation Responsible for Fibrous Dysplasia/McCune-Albright Syndrome: qHTS; further: nearly all actives have a fitted effect of over 65% in size
Details: gsp-mutant cells, cAMP HTRF, 30 min; series mostly up to 76.9 µM
In short: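 Cells in G418 medium, seeded 16-24 h, 37C; buffer exchange to DPBS + 1 mM CaCl2, 0.5 mM MgCl2, 0.05% BSA; cpds in DMSO + […] (300 uM stock), 30 min 37C; HTRF cAMP detection.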
Potency means the concentration at half of the fitted maximal effect.

Potency, active:
COC(=O)Cn1nc(-c2ccccc2)c2cc(Cl)ccc21 31.6 µM
CCOC(=O)N1CCN(C(=O)c2ccc(CN(c3ccc(C)c(C)c3)S(C)(=O)=O)cc2)CC1 22.4 µM
O=C(N/N=C/c1cccc(Br)c1)c1ccc(N2CCCC2=O)cc1 31.6 µM
Cc1cc2ccccn2c1C(=O)c1cccc(S(=O)(=O)N2CCOCC2)c1 31.6 µM
COc1ccc(-c2nn(-c3ccccc3)cc2/C=C2/SC(=S)N(CCCC(=O)O)C2=O)c(C)c1 31.6 µM
Fc1ccccc1/C=N/n1c(-c2cccnc2)n[nH]c1=S 28.2 µM
COc1ccc(C(=O)NC2CCCc3c2cnn3-c2cccc(C)c2C)c(OC)n1 (stereo unspecified) 39.8 µM
COc1ccc(N(C)S(=O)(=O)c2ccc3c(c2)CC(C)N3C(=O)C2CC2)c(OC)c1 (stereo unspecified) 31.6 µM
O=C1CC(c2ccccc2)=NN1c1ccc([N+](=O)[O-])cc1 35.5 µM
O=C(Nc1nc(-c2ccc3c(c2)OCO3)cs1)c1ccncc1 39.8 µM
Cc1nn2cc(-c3ccc(Cl)cc3)cnc2c1Br 8.91 µM
CCC(=O)Oc1cccc(C(=O)Nc2ccc(-c3nnc(-c4ccco4)o3)cc2)c1 28.2 µM
CC(=O)N1CCCc2cc(S(=O)(=O)N3CCCC(C(=O)N4CCN(c5cccc(Cl)c5)CC4)C3)ccc21 (stereo unspecified) 28.2 µM
COC(=O)c1ccc(COc2ccc(/C=C/C(=O)c3ccc(OC)c(CSCC(=O)O)c3)cc2OC)cc1 39.8 µM
O=[N+]([O-])c1cc([N+](=O)[O-])c(Oc2cc(F)cc(F)c2F)cc1NN1CCCCC1 11.2 µM
CSc1nnc(NC(=O)c2nc(S(=O)(=O)Cc3ccc(C)cc3)ncc2Cl)s1 15.8 µM
Fc1ccc2[nH]c3c(N4CCSCC4)ncnc3c2c1 28.2 µM
CC(=O)N(C1=C(Cl)C(=O)c2ccccc2C1=O)c1ccc(C(=O)O)cc1 50.1 µM
O=C(Nc1ccccc1)c1ccccc1NC(=O)C(F)(F)F 31.6 µM
CS(=O)(=O)c1ccc2nc(NC(=O)c3ccc(Cl)nc3)sc2c1 31.6 µM
O=C1C(Cl)=C(Oc2ccccc2)C(=O)c2ccccc21 39.8 µM

Potency, inactive:
NC1=NOC(=O)C1C1CCCCC1 (stereo unspecified)
O=C(Nc1c(Br)cc2c(c1Br)Cc1cc([N+](=O)[O-])ccc1-2)C(Cl)Cl
Cn1c(=O)n(C)c2cc(/C=N/NC(=O)c3cccc(Br)c3)ccc21
Cc1cn(C2CC(O)C(CO)O2)c(=O)n(CCCc2ccccc2)c1=O (stereo unspecified)
COc1ccc(C(CNC(=O)c2cc(S(=O)(=O)Nc3cccc(C)c3)ccc2C)N2CCCC2)cc1 (stereo unspecified)
COc1ccc(CCN2CC(C(=O)OCC(=O)NCc3ccccc3Cl)CC2=O)cc1OC (stereo unspecified)
CC(C)(C)OC(=O)N1CCC(C(=O)Nc2cccc(C(=O)NCCc3ccccc3)c2)CC1
Cc1ccc(NC(=O)C(C)OC(=O)C2CC3CCCC(C2)C3=O)cc1S(=O)(=O)N1CCOCC1 (stereo unspecified)
C(=N\N1CCN(c2ccccn2)CC1)/C1=C(N2CCOCC2)C(=C/c2ccccc2)/CC1
CC(Nc1ccc([N+](=O)[O-])cc1[N+](=O)[O-])c1ccccc1 (stereo unspecified)
Oc1cccc(C2c3[nH]c4ccccc4c3CCN2Cc2cnn(-c3ccccc3)c2)c1 (stereo unspecified)
NC(=O)c1ccc(N2CCCC2)nc1
COC(C[C@H](O)CC(=O)[C@@H](C)OCc1ccccc1)OC
CC(C)Cn1cnc2c(SCc3ccc(Cl)cc3)nc(N)nc21
CSc1ncc(Cl)c(C(=O)Nc2cc(C)ccc2C)n1
Cc1cccc(CSc2nnc(Cn3c(=O)sc4ccccc43)n2C)c1
CSc1nsc(NC(=O)Nc2ccccc2)n1
CC(C)=CCc1ccc(O)c(=O)cc1C(C)C
O=C(NN=Cc1ccccc1O)NN=Cc1ccccc1O
COc1ccc(N=C2C=CC(=O)O2)cc1
O=C1C[C@@H]2c3c(cccc3CN1Cc1ccccc1)C[C@@H](O)[C@H]2O
CCOc1ccc(NC(=O)c2nc(SCC)ncc2Cl)cc1
Cc1sc2ncnc(N3CCC(C(=O)Nc4nc5ccc(Cl)cc5s4)CC3)c2c1C
Cc1nn(-c2ccccc2)c(C)c1NC(=O)CCl
O=C(/C=C/c1ccc(Cl)cc1Cl)c1cccnc1
CCN(CC)C(=O)c1sc(NC(=O)c2ccco2)c(C#N)c1C
CCC1([N+](=O)[O-])COC(c2ccc(C)cc2)OC1 (stereo unspecified)
CC1C(C)N(C(=O)CCl)c2ccccc2N1C(=O)CCl (stereo unspecified)
CCCNC(=O)CCn1nc(-c2ccccc2)c2ccccc2c1=O
O=C(NNC1CC(=O)N(c2cccc(Cl)c2)C1=O)c1cccnc1 (stereo unspecified)
CCOC(=O)C1CCCN(C(=O)CN(c2ccc(OC)cc2)S(=O)(=O)c2c(C)noc2C)C1 (stereo unspecified)
O=C(Nc1ccccc1)c1ccc2c(c1)OCCCO2
COc1ccc(OC)c2sc(NC(=O)C3COc4ccccc4O3)nc12 (stereo unspecified)
O=C1COc2c1ccc(O)c2O
NC(CSC1(c2ccccc2)c2ccccc2-c2ccccc21)C(=O)O (stereo unspecified)
COc1ccc(NC(=O)N2CCCC(c3nc(-c4ccc(F)cc4)no3)C2)cc1 (stereo unspecified)
O=C(NN=Cc1ccc([N+](=O)[O-])cc1)C1CC1
CSc1ncccc1C(=O)Nc1ccc(C)cn1
Cc1ccc(C(=O)O)c(NC=O)c1OCc1ccccc1
COc1cccc(C(=O)Nc2nc3ccc(S(C)(=O)=O)cc3s2)c1
O=C1CC(c2ccccc2)C(c2ccccc2)=NN1 (stereo unspecified)
S=c1[nH]nc(-c2ccncc2)n1/N=C/c1ccccc1Cl
CCOC(=O)N1CCN(C(=O)CN(c2ccc(C)c(C)c2)S(=O)(=O)c2ccccc2)CC1
O=C(CC(=O)c1cccnc1)c1ccccc1
CC(=O)Nc1ccc(C(=O)Nc2cc(S(=O)(=O)N3CCOCC3)ccc2N2CCOCC2)cc1
O=c1ccn([C@@H]2O[C@H](CNS(=O)(=O)c3cc4ccccc4s3)[C@@H](O)[C@H]2O)c(=O)[nH]1
COc1cc(C(=O)CCc2ccc3c(c2)OCO3)cc(OC)c1OC
Cc1cc(N2C(=O)C(=O)/C(=C(/O)c3ccccc3)C2c2cccc(Br)c2)no1 (stereo unspecified)
CC(=O)Oc1ccc(OC(C)=O)c2c1C1C=CC2CC1
COc1ccc(Cn2cc(CN3CCS(=O)(=O)N(Cc4ccc(-c5cccc(Cl)c5)cc4)C(C)C3=O)nn2)cc1 (stereo unspecified)
Cc1ccccc1OCC(=O)Nc1ccc2c(c1)ncn2C
COC(C[C@@H](O)C[C@@H](O)[C@H](C)OCc1ccccc1)OC
CC(=O)N1CCCc2cc(S(=O)(=O)CCC(=O)N3CCN(c4ccccc4)CC3)ccc21
O=C(O)C(=Cc1ccccc1[N+](=O)[O-])c1ccccc1
Cc1cc(NC(=O)COn2nnc3ccccc32)no1
Cc1nnc(NC(=O)c2ccc3nccnc3c2)s1
O=C(Cc1ccc([N+](=O)[O-])cc1)NCCc1ccc2c(c1)OCO2
CSc1ncccc1C(=O)Nc1ccc2c(c1)OCO2
CN(CC(=O)O)S(=O)(=O)c1ccc2oc3ccccc3c2c1
O=C1NCC(Nc2ccccc2)C(=O)N1 (stereo unspecified)
O=C1Nc2ccc(Br)cc2/C1=N/N=C/C1=C(N2CCOCC2)C(=C\c2ccccc2)/CC1
COC(=O)CC(CC(=O)OC)n1cccc1
O=C(NCCc1ccccc1)c1cccc(NC(=O)c2ccccc2)c1
COc1ccc(CNCCCNCc2ccc(OC)c(OC)c2)cc1OC
O=C(O)c1ccc(NS(=O)(=O)c2ccc3c(c2)C(=O)c2cc(S(=O)(=O)Nc4ccc(C(=O)O)cc4)ccc2-3)cc1
CCOC(=O)c1ccccc1NC(=O)CSc1nc2c(sc(=S)n2CC)c(=O)[nH]1
CC1CCCCC1NCC(=O)Nc1ccccc1C(=O)Nc1ccccc1 (stereo unspecified)
O=[N+]([O-])c1ccc(N=NNc2ccc([N+](=O)[O-])cc2)cc1
O=C(NCc1cccc(C(F)(F)F)c1)c1cccc(S(=O)(=O)N2CCN(Cc3ccccc3)CC2)c1
CCOc1ccccc1NC(=S)C(=C([O-])c1ccc2c(c1)OCCO2)[n+]1ccc(CC)cc1
CC(=O)c1cccc(NC(=S)N2CCCC2)c1
COc1ccc2sc(-c3ccc(N(C)C)cc3)c(C#CCO)c2c1
CC(=O)N1CCCc2cc(S(=O)(=O)N3CCCC(C(=O)NCc4ccc(Cl)cc4)C3)ccc21 (stereo unspecified)
CC(=O)OC1CCC2(C)C(=CCC3C4CC(=O)N(O)C(=O)C4(C)CCC32)C1 (stereo unspecified)
Cc1cccc(NC(=S)N2CCC(C(=O)c3ccc(F)cc3)CC2)c1
O=C(CCNC(=O)c1ccccc1)Nc1nc2ccccc2s1
COc1cc(/C=N/NC(=O)c2ccc(N3CCCC3=O)cc2)ccc1O
Cc1ccc(S(=O)(=O)CCC(=O)OCC(=O)N(C)Cc2ccccc2)cc1
COc1ccc2sc(-c3ccc(N(C)C)cc3)c(-c3ccc4cc[nH]c4c3)c2c1
COc1ccc(S(=O)(=O)N2C[C@H]3CON(C)[C@H]3C[C@H]2c2cccc(Br)c2)cc1
